Reference: PubChem BioAssay (Tox21)
Results filed as inconclusive are left out. The source made the active and inactive calls. Unless noted, the call rests on the fitted dose curve.

test: qHTS assay to identify small molecule agonists of the hypoxia (HIF-1) signaling pathway - cell viability counter screen (AID 1224844); conditions: HRE-bla ME-180 viability, CellTiter-Glo luminescence, 17 h; series mostly up to 76.8 µM; activity change, negative = cytotoxicity: at the top concentration; further: nearly all actives have a fitted effect of over 50% in size
Outline: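 HRE-bla ME-180 cells in medium with 0.5% dialyzed FBS were preincubated 5 hrs at 37C, exposed to compounds for 17 hrs, then viability was read as CellTiter-Glo luminescence after 30 min at room temperature, in the reporter wells.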
On the % scale 0 is the no-effect control and ±100 the full control effect.

SMILES | activity change, negative = cytotoxicity
CC(C)(C)c1nnc(NS(=O)(=O)c2ccccc2)s1 | -6.86% [at 35.3 µM] (inactive)
c1ccc(CC2=NCCN2)cc1 | 7.62% [at 35.3 µM] (inactive)
CCCCCCCCCCCCN(CCCCCCCCCCCC)CCCCCCCCCCCC | 1.74% (inactive)
COc1c(N2C[C@@H]3CCCN[C@@H]3C2)c(F)cc2c(=O)c(C(=O)O)cn(C3CC3)c12 | 4.86% [at 35.3 µM] (inactive)
COC(=O)c1ccc(C)cc1C1=NC(C)(C(C)C)C(=O)N1 (stereo unspecified) | -8.74% (inactive)
CS(=O)(=O)O | 1.49% (inactive)
Cc1ccc(C#N)cc1 | 0.706% (inactive)
O=C(O)c1ccccc1OP(=O)(O)O | -8.85% [at 35.3 µM] (inactive)
O=c1[nH]c(=O)n([C@H]2C[C@H](O)[C@@H](CO)O2)cc1I | -3.65% [at 35.3 µM] (inactive)
CCOC(=O)[C@H](CCc1ccccc1)N[C@@H](C)C(=O)N1[C@H](C(=O)O)C[C@@H]2CCC[C@@H]21 | 0.128% [at 35.3 µM] (inactive)
O=C(O)CCCc1ccccc1 | -1.62% [at 35.3 µM] (inactive)
Cc1cc2c(cc1S(N)(=O)=O)S(=O)(=O)CCC2 | 5.42% [at 35.3 µM] (inactive)
O=C(CCCN1CCN(c2ccccn2)CC1)c1ccc(F)cc1 | 2.2% [at 35.3 µM] (inactive)
CCS(=O)(=O)c1ccc(OC)c(C(=O)OC)c1 | 2.79% [at 35.3 µM] (inactive)
O=Cc1cccc([N+](=O)[O-])c1 | -1.18% (inactive)
CN(C(=O)c1c(O)c2ccccc2n(C)c1=O)c1ccccc1 | -0.141% [at 35.3 µM] (inactive)
NS(=O)(=O)c1cc(C(=O)O)cc(N2CCCC2)c1Oc1ccccc1 | -3.07% [at 35.3 µM] (inactive)

test: qHTS assay to identify small molecule agonists of H2AX (AID 1224845; active means well fitted activation curve with a large enough effect in the signal ratio in the repeat runs, not every such curve was filed as active; the % refers to the signal ratio); conditions: CHO-K1 phospho-H2AX Ser139 HTRF, 3 h; series mostly up to 70.9 µM; activation (H2AX phosphorylation): at the top concentration
Outline: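 Wild-type CHO-K1 cells, plated overnight, exposed 3hr at 37C to 15 concentrations (0.76% DMSO final). Lysed, then HTRF anti-pH2AX (S139) cryptate and anti-H2AX-d2 antibodies, 24 hr room temperature; 665/620 nm emission read.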

SMILES | activation (H2AX phosphorylation)
CC(C)(C)c1nnc(NS(=O)(=O)c2ccccc2)s1 | 1.13% (inactive)
c1ccc(CC2=NCCN2)cc1 | -5.42% (inactive)
CCCCCCCCCCCCN(CCCCCCCCCCCC)CCCCCCCCCCCC | -0.543% [at 154 µM] (inactive)
COC(C)(C)CCCC(C)CC=O (stereo unspecified) | -1.32% [at 154 µM] (inactive)
C=CCS(=O)(=O)O | -0.308% [at 154 µM] (inactive)
COCCCOCCCOC | 1.91% [at 154 µM] (inactive)
NS(=O)(=O)c1ccc(C(=O)O)cc1 | 0.105% (inactive)
COc1c(N2C[C@@H]3CCCN[C@@H]3C2)c(F)cc2c(=O)c(C(=O)O)cn(C3CC3)c12 | 1.35% (inactive)
COC(=O)c1ccc(C)cc1C1=NC(C)(C(C)C)C(=O)N1 (stereo unspecified) | 0.314% [at 154 µM] (inactive)
CS(=O)(=O)O | -1.82% [at 154 µM] (inactive)
CC(=O)c1ccccc1O | -1.45% [at 154 µM] (inactive)
Cc1ccc(C#N)cc1 | 0.91% [at 154 µM] (inactive)
O=C(O)c1ccccc1OP(=O)(O)O | -1.3% (inactive)
O=c1[nH]c(=O)n([C@H]2C[C@H](O)[C@@H](CO)O2)cc1I | -2.75% (inactive)
CC(C)NC(=O)NC(C)C | -1.89% [at 154 µM] (inactive)
CCOC(=O)[C@H](CCc1ccccc1)N[C@@H](C)C(=O)N1[C@H](C(=O)O)C[C@@H]2CCC[C@@H]21 | -0.0687% (inactive)

SMILES | activation (H2AX phosphorylation)
COc1cc(C(=O)N2CCCCCCC2)cc(OC)c1OC | -0.707% (inactive)
O=C(O)CCCc1ccccc1 | -2.48% (inactive)
CO/N=C(/C(=O)N[C@@H]1C(=O)N2C(C(=O)OCOC(=O)C(C)(C)C)=C(C)CS[C@H]12)c1csc(N)n1 | 1.75% (inactive)
Cc1cc2c(cc1S(N)(=O)=O)S(=O)(=O)CCC2 | 0.283% (inactive)
O=C(CCCN1CCN(c2ccccn2)CC1)c1ccc(F)cc1 | -0.217% (inactive)
CCS(=O)(=O)c1ccc(OC)c(C(=O)OC)c1 | 0.434% (inactive)
CC1=CC(C)C(C=O)CC1 (stereo unspecified) | -2.65% [at 154 µM] (inactive)
CCOC(=O)C(=O)OCC | -0.599% [at 154 µM] (inactive)
Cc1sccc1Br | -0.0798% (inactive)
CCCCCSCCCCC | -2.63% [at 154 µM] (inactive)
CC(=O)OCC(=O)[C@@]1(O)CCC2C3CCC4=CC(=O)CC[C@]4(C)C3[C@@H](O)C[C@@]21C (stereo partly specified) | -0.0626% (inactive)
O=Cc1cccc([N+](=O)[O-])c1 | 3.17% [at 154 µM] (inactive)
CN(C(=O)c1c(O)c2ccccc2n(C)c1=O)c1ccccc1 | -1.84% (inactive)
CC(C)CCCC(C)N (stereo unspecified) | 1.27% (inactive)
CCCCOCCOCCOCCCC | -0.492% [at 154 µM] (inactive)
NS(=O)(=O)c1cc(C(=O)O)cc(N2CCCC2)c1Oc1ccccc1 | 1.46% (inactive)

test: qHTS assay to identify small molecule agonists of the hypoxia (HIF-1) signaling pathway (AID 1224846; active means well fitted activation curve with a large enough effect in the signal ratio in the repeat runs, not every such curve was filed as active; the % refers to the signal ratio); conditions: HRE-bla ME-180 cells, beta-lactamase ratio, 17 h; series mostly up to 76.8 µM; activation: at the top concentration
Outline: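 HRE-bla ME-180 cells (beta-lactamase reporter under hypoxia response element) were plated at 2,000 cells/well in medium with 0.5% dialyzed FBS, rested 5 hrs, then given compounds in DMSO for 17 hrs at 37C, 5% CO2. Reporter induction was read with CCF4-AM FRET substrate.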

SMILES | activation
CC(C)(C)c1nnc(NS(=O)(=O)c2ccccc2)s1 | 0.057% [at 35.5 µM] (inactive)
CCCCCCCCCCCCN(CCCCCCCCCCCC)CCCCCCCCCCCC | 0.375% (inactive)
COC(C)(C)CCCC(C)CC=O (stereo unspecified) | 0.628% (inactive)
C=CCS(=O)(=O)O | 0.361% (inactive)
COCCCOCCCOC | -1.13% (inactive)
COc1c(N2C[C@@H]3CCCN[C@@H]3C2)c(F)cc2c(=O)c(C(=O)O)cn(C3CC3)c12 | -0.329% [at 35.5 µM] (inactive)
COC(=O)c1ccc(C)cc1C1=NC(C)(C(C)C)C(=O)N1 (stereo unspecified) | -0.856% (inactive)
CS(=O)(=O)O | -0.766% (inactive)
CC(=O)c1ccccc1O | 0.674% (inactive)
Cc1ccc(C#N)cc1 | 0.355% (inactive)
CC(C)NC(=O)NC(C)C | 0.0485% (inactive)
COc1cc(C(=O)N2CCCCCCC2)cc(OC)c1OC | -0.179% [at 35.5 µM] (inactive)
CO/N=C(/C(=O)N[C@@H]1C(=O)N2C(C(=O)OCOC(=O)C(C)(C)C)=C(C)CS[C@H]12)c1csc(N)n1 | -0.0527% [at 35.5 µM] (inactive)
Cc1cc2c(cc1S(N)(=O)=O)S(=O)(=O)CCC2 | 1.15% [at 35.5 µM] (inactive)
Cc1cc(O)cc2c1O[C@](C)(CCC[C@H](C)CCC[C@H](C)CCCC(C)C)CC2 | 0.604% [at 35.5 µM] (inactive)
CCOC(=O)c1c(C)n(C)c2ccc(O)cc12 | -0.374% [at 35.5 µM] (inactive)
CCS(=O)(=O)c1ccc(OC)c(C(=O)OC)c1 | 1.24% [at 35.5 µM] (inactive)
CC1=CC(C)C(C=O)CC1 (stereo unspecified) | -0.0989% (inactive)
CCOC(=O)C(=O)OCC | 3.68% (inactive)
Cn1c(N)c(N=O)c(=O)n(C)c1=O | -1.49% (inactive)
Cc1sccc1Br | 0.448% [at 35.5 µM] (inactive)
CCCCCSCCCCC | 0.0853% (inactive)
CC(=O)OCC(=O)[C@@]1(O)CCC2C3CCC4=CC(=O)CC[C@]4(C)C3[C@@H](O)C[C@@]21C (stereo partly specified) | -1.55% [at 35.5 µM] (inactive)
O=Cc1cccc([N+](=O)[O-])c1 | -1.17% (inactive)
CN(C(=O)c1c(O)c2ccccc2n(C)c1=O)c1ccccc1 | 0.233% [at 35.5 µM] (inactive)
CC(C)CCCC(C)N (stereo unspecified) | -1.49% [at 35.5 µM] (inactive)
CCCCOCCOCCOCCCC | -0.84% (inactive)
